# Results as given in PubChem BioAssay (NCATS).
# “And” between values parts separate entries of the source, which are not always exact repeats. Identical values can stand only once. Records with an inconclusive call do not appear. Unmarked numbers belong to inactive results.
# Assay: qHTS assay for small molecule activators of the p53 signaling pathway (AID 651743; active means well fitted activation curve with a large enough effect in the signal ratio, not every such curve was filed as active; the % refers to the signal ratio; further: series mostly up to about 92 µM)
# Conditions: HCT-116 p53RE-bla, beta-lactamase FRET ratio, 16 h; stronger effect = higher value
# Outline: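 Read-out is fluorescence intensity from the LiveBLAzer B/G FRET substrate, added for 2 hours at room temperature after HCT-116 p53RE-bla cells had been incubated with compounds for 16 hours at 37 C.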
# Further: % of control where 0% means no effect.
row,SMILES,activation
1,CNc1ccccc1,2.04%
2,Nc1cc(Cl)c(N)c(Cl)c1,0.0675% and 1.35%
3,CC(C)(C)OC=O,-3.33%
4,Cc1cccc(C(=O)O)c1,-0.475%
5,CNC(=O)c1ccccc1,1.09%
6,O=[N+]([O-])c1ccccc1CCO,-1.31%
7,N#Cc1ccccc1,-1.56%
8,Cc1c(N)cccc1[N+](=O)[O-],-0.892%
9,Clc1ccccn1,-3.75%
10,Nc1cc([N+](=O)[O-])ccc1C(=O)O,-3.96% and 3.5%
11,CC(O)COC(C)(C)C (centres undefined),-6.33%
12,CCC(C)(C)C,-0.874%

# Assay: qHTS assay for small molecule activators of the nuclear factor-kappa B (NF-kB) signaling pathway (AID 651749; active means well fitted activation curve with a large enough effect in the signal ratio; the % refers to the signal ratio; further: series mostly up to about 77 µM)
# Conditions: NF-kB-bla ME-180 cells, beta-lactamase FRET ratio, 16 h; stronger effect = higher value
# Outline: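 Readout: beta-lactamase reporter driven by an NF-kB response element, detected fluorescently as loss of FRET. Cells were the ME-180 line, treated 16 hr at 37C with pin-transferred compound.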
row,SMILES,activation
1,CC(C)=C1CCC(C)CC1=O (centres undefined),-0.315%
2,O=C(O)c1ccc(C(=O)O)cc1,0.423% and -1.36%
3,CCOc1ccccc1N,-1.4%
4,C=C(C)OC(C)=O,-0.753%
5,CC(=O)c1cc(C)oc1C,-0.373%
6,CC(N)CN (centres undefined),0.0382%
7,O=C1NC(=O)c2cc([N+](=O)[O-])ccc21,0.0192%
8,COC(=O)CC#N,-0.54%
9,Cc1ccccc1C(=O)O,-1.6%
10,CO[Si](CCCNCCC[Si](OC)(OC)OC)(OC)OC,0.71%
11,CC1(N)CCC(C(C)(C)N)CC1 (centres undefined),-1.08%
12,CC(O)CC(C)O (centres undefined),-0.133%
13,CCN(CC)c1cccc(O)c1,0.251%
14,C[C@@H]1O[C@@H](O[C@@H]2[C@@H](O)[C@H](OCCc3ccc(O)c(O)c3)O[C@H](CO[C@@H]3O[C@H](CO)[C@@H](O)[C@H](O)[C@H]3O)[C@H]2OC(=O)/C=C/c2ccc(O)c(O)c2)[C@H](O)[C@H](O)[C@H]1O,-0.414%
15,CNc1ccccc1,-1.25%
16,CNC(=O)c1ccccc1,-1.22%
17,Cc1ccc2oc(=O)ccc2c1,-0.483% and -1.78%
18,CCOC(=O)OCC,-0.0369%
19,O=[N+]([O-])c1ccccc1CCO,-0.881%
20,N#Cc1ccccc1,0.786%
21,Clc1ccccn1,-1%
22,CC(O)COC(C)(C)C (centres undefined),-0.964%
